Reference: PubChem BioAssay (NCATS)
Inconclusive results are not listed. Activity calls are given as the source filed them. The call rests on the fitted dose curve; in most records, active means well fitted curve in the direction sought with a large enough effect; inconclusive means small, poorly fitted or top-dose-only effect, or another doubt; inactive means no such curve, though single readings can be large; an effect the other way counts as inactive or inconclusive. Numbered stars: 1 amine (or outer) side, 2 acyl side, 3 side chain; on linkers, the order of the positions; unused ones are H or OH. Bridge positions count the residues as written; N and C are the ends. Square brackets hold non-standard residues; d marks the D form. Peptide text beside a SMILES is read from it. * marks the point of attachment. ξ: configuration not given here. ΔAla(Z-3-ureido) = NC(=O)N/C=C(\N)C(=O)O; ξDab(CH2SO3H) = NC(CCNCS(=O)(=O)O)C(=O)O; X2 = NC1=NC(O)CC(C(N[*:1])C(=O)[*:2])N1; Heptanoyl(6-Me) = CC(C)CCCCC(=O)*; ξβ3hOrn = NCCCC(N)CC(=O)*; Dab = NCC[CH](N)C(=O)O; Dap = NC[CH](N)C(=O)O

Tests used:
[1] = molecular target: Ubiquitin carboxyl-terminal hydrolase 1 (Homo sapiens) (UniProt O94782); assay: Inhibitors of USP1/UAF1: Pilot qHTS (AID 504865); further: nearly all actives have a fitted effect of over 35% in size; further: potency means the concentration at half of the fitted maximal effect
Chain of Ubiquitin carboxyl-terminal hydrolase 1 (Homo sapiens) (O94782 whole entry, looked up): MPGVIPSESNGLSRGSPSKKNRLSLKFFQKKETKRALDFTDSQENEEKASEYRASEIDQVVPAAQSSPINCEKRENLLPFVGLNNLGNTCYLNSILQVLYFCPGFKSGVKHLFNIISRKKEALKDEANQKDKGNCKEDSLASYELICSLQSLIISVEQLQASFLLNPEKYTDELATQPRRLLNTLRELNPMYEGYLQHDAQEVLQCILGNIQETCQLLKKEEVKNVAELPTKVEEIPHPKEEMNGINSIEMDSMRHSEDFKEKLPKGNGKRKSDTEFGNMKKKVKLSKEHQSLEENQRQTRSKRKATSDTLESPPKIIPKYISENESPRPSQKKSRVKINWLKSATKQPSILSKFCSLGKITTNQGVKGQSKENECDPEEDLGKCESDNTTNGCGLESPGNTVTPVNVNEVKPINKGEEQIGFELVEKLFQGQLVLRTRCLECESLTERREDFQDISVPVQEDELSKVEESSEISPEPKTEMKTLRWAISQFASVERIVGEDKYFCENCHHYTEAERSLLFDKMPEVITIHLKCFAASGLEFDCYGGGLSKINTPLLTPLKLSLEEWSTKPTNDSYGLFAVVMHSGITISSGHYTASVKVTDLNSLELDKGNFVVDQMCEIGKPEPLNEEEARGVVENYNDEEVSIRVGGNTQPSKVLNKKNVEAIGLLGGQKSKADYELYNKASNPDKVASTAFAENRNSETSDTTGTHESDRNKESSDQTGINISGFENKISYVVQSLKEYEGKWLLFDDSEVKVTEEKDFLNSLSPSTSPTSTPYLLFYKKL
Method in brief: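 Deubiquitinase activity followed as kinetic rhodamine fluorescence release from 150 nM Ub-Rho. 1 nM USP1/UAF1 with compound, after 15 min room-temperature preincubation, in HEPES pH 7.8 buffer containing TCEP, EDTA, BSA and Tween-20.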

[2] = molecular target: DNA dC->dU-editing enzyme APOBEC-3G (Homo sapiens) (UniProt Q9HC16); assay: qHTS for inhibitors of Vif-A3G interactions: Validation (AID 588379); further: potency means the concentration at half of the fitted maximal effect
Chain of DNA dC->dU-editing enzyme APOBEC-3G (Homo sapiens) (Q9HC16 whole entry, looked up): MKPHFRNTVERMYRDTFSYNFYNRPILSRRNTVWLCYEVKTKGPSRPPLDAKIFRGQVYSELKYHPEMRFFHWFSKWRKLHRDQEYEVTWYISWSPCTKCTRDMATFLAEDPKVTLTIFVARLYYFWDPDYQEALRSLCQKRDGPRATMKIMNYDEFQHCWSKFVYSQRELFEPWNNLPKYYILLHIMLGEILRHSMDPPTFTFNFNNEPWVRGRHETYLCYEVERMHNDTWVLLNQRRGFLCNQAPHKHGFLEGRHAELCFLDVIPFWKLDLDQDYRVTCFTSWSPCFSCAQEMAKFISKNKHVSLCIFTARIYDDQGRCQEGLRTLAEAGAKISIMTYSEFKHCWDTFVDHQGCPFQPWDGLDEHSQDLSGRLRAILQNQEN
Method in brief: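 Yellow fluorescence (Ex 488, Em 500-530) of Vif-coexpressing HeLa A3G-eYFP cells, scanned by Acumen cytometer, reports blocked A3G degradation. Cells plated at 700/well overnight at 37 deg C before compound addition, then a further overnight compound incubation at 37 deg C.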

[3] = molecular target: Cytochrome P450 3A4 (Homo sapiens) (UniProt P08684); assay: qHTS Assay for Inhibitors and Substrates of Cytochrome P450 3A4 (AID 884); further: nearly all actives have a fitted effect of over 50% in size; further: potency means the concentration at half of the fitted maximal effect
Chain of Cytochrome P450 3A4 (Homo sapiens) (P08684 whole entry, looked up): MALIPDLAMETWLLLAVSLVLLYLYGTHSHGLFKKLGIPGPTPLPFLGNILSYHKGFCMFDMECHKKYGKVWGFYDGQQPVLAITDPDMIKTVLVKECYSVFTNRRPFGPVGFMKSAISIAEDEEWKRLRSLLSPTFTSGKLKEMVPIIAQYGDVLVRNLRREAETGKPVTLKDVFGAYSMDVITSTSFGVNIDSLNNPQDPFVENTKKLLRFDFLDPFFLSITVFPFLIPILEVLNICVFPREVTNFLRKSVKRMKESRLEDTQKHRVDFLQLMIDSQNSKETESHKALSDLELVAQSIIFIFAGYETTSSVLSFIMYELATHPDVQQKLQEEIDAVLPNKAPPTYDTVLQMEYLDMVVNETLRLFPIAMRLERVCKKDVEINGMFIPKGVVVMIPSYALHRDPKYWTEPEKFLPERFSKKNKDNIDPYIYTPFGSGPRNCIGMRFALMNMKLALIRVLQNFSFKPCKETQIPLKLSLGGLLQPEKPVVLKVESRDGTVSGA
Method in brief: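 Luminescent readout of luciferin produced by CYP3A4 (20 nM) dealkylation of Luciferin-PPXE, 25 uM (its KM). NADPH-driven reaction ran 60 min at RT after 10 min compound preincubation; data scaled to 57 uM ketoconazole as 100% inhibition.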

[4] = Confirmation and Secondary Assay for Modulators of Hemoglobin Beta Chain Splicing at IVS2 654 locus (AID 910);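 further: HeLa cells stably carrying EGFP split by mutant beta-globin IVS2-654 intron; % of control where 0% means no effect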
Method in brief: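 HeLa cells stably expressing EGFP interrupted by β-globin IVS2-654 intron, seeded overnight in Opti-MEM/2% FCS, then treated 2 days at 37 °C. Restored splicing read as total peak GFP intensity per well by laser scanning cytometry (488 nm excitation, 500–520 nm emission); 500 nM antisense PNA as control.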

[5] = Confirmation and Secondary Assay for Modulators of Hemoglobin Beta Chain Splicing at IVS2 705 locus (AID 930);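 further: HeLa cells stably expressing the EGFP-705 splicing reporter; GFP fluorescence per well restored by corrected splicing of the IVS2-705 intron in EGFP; % of control where 0% means no effect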
Method in brief: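 Stable HeLa line with EGFP disrupted by mutant beta-globin intron 2 (705). Overnight attachment, then 2 days of compound at 37C, 5% CO2. Signal: peak GFP intensity summed over objects 5-250 µm.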

[6] = qHTS profiling for inhibitors of Plasmodium falciparum proliferation (AID 504749); further: nearly all actives have a fitted effect of over 60% in size; further: potency means the concentration at half of the fitted maximal effect;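 on activity, negative = inhibition: 0% = DMSO vehicle and full inhibition = artemisinin control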; conditions: P. falciparum in erythrocytes, SYBR Green DNA, 72 h, at 28.7 µM (top of the series)
Method in brief: (§1)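 Each compound contacts P. falciparum-infected red blood cells for 72 h at 37 C; lysis buffer (Tris, EDTA, saponin, Triton X, SYBR Green I) is added and fluorescence measured next morning; values normalized to controls.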

7G8 = assay: as above; conditions: P. falciparum in erythrocytes, SYBR Green DNA, 72 h; series mostly up to 28.7 µM
Method in brief: as §1

ATS189 = assay: as above; conditions: P. falciparum in erythrocytes, SYBR Green DNA, 72 h; series mostly up to 28.7 µM
Method in brief: as §1

CP185 = assay: as above; conditions: P. falciparum in erythrocytes, SYBR Green DNA, 72 h; series mostly up to 28.7 µM
Method in brief: as §1

CP201 = assay: as above; conditions: P. falciparum in erythrocytes, SYBR Green DNA, 72 h; series mostly up to 28.7 µM
Method in brief: as §1

CP238 = assay: as above; conditions: P. falciparum in erythrocytes, SYBR Green DNA, 72 h; series mostly up to 28.7 µM
Method in brief: as §1

CP252 = assay: as above; conditions: P. falciparum in erythrocytes, SYBR Green DNA, 72 h; series mostly up to 28.7 µM
Method in brief: as §1

CP265 = assay: as above; conditions: P. falciparum in erythrocytes, SYBR Green DNA, 72 h; series mostly up to 28.7 µM
Method in brief: as §1

CP286 = assay: as above; conditions: P. falciparum in erythrocytes, SYBR Green DNA, 72 h; series mostly up to 28.7 µM
Method in brief: as §1

CP305 = assay: as above; conditions: P. falciparum in erythrocytes, SYBR Green DNA, 72 h; series mostly up to 28.7 µM
Method in brief: as §1

CP325 = assay: as above; conditions: P. falciparum in erythrocytes, SYBR Green DNA, 72 h; series mostly up to 28.7 µM
Method in brief: as §1

FAB9 = assay: as above; conditions: P. falciparum in erythrocytes, SYBR Green DNA, 72 h; series mostly up to 28.7 µM
Method in brief: as §1

PC15 = assay: as above; conditions: P. falciparum in erythrocytes, SYBR Green DNA, 72 h; series mostly up to 28.7 µM
Method in brief: as §1

PC49 = assay: as above; conditions: P. falciparum in erythrocytes, SYBR Green DNA, 72 h; series mostly up to 28.7 µM
Method in brief: as §1

[7] = molecular target: Cytochrome P450 3A4 (Homo sapiens) (UniProt P08684); assay: qHTS Assay for Activators of Cytochrome P450 3A4 (AID 885); further: nearly all actives have a fitted effect of over 65% in size
Method in brief: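 Activators are scored by enhanced luminescence from CYP3A4 conversion of luciferin-PPXE (25uM, equal to KM) to luciferin, after 60 min at RT with an NADPH-regenerating system.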

Cc1ccc2oc(-c3ccccc3)cc(=O)c2c1
inactive: Potency [1] | Potency [2]

CCC(C)C1NC(=O)C(CCNCS(=O)(=O)O)NC(=O)C(NC(=O)C(CCNCS(=O)(=O)O)NC(=O)C(NC(=O)C(CCNCS(=O)(=O)O)NC(=O)CCCCC(C)C)C(C)O)CCNC(=O)C(C(C)O)NC(=O)C(CCNCS(=O)(=O)O)NC(=O)C(CCNCS(=O)(=O)O)NC(=O)C(C(C)CC)NC1=O (stereo not given) ({Heptanoyl(6-Me)}-[ξDab(CH2SO3H)]T[ξDab(CH2SO3H)][Dab][ξDab(CH2SO3H)]II[ξDab(CH2SO3H)][ξDab(CH2SO3H)]T; lactam 4-C; configuration not given here)
active: Potency [1] 44.7 µM
inactive: Potency [3] | outcome [4] | outcome [5] | activity, negative = inhibition ([6]; parasite line A) -19.4% | activity, negative = inhibition ([6]; parasite line B) 8.48% | Potency (7G8) | Potency (ATS189) | Potency (CP185) | Potency (CP201) | Potency (CP238) | Potency (CP252) | Potency (CP265) | Potency (CP286) | Potency (CP305) | Potency (CP325) | Potency (FAB9) | Potency (PC15) | Potency (PC49)

C[C@H]1[C@H]2CC[C@H]3C4CC=C5C[C@@H](N(C)C)CC[C@]5(C)C4CC[C@]23CN1C (stereo not given in full)
inactive: Potency [3] | Potency [1] | Potency [2]

COc1cc(OC)c2c(c1)OC(c1ccccc1)CC2=O (stereo not given)
inactive: Potency [7] | Potency [1] | Potency [2]
active: Potency [3] 12.6 µM

CC[C@H](/C=C/[C@@H](C)[C@H]1CC[C@H]2C3CC=C4C[C@@H](O)CC[C@]4(C)C3CC[C@]12C)C(C)C (stereo not given in full)
inactive: Potency [3] | Potency [1] | Potency [2]

COc1cc2c(C)c3c4c(cc(OC)c(OC)c4c2cc1OC)CCN3C
active: Potency [3] 15.8 µM | Potency [1] 25.1 µM
inactive: Potency [7] | Potency [2]

NCCCC(N)CC(=O)NC1CNC(=O)C(C2CC(O)N=C(N)N2)NC(=O)/C(=C/NC(N)=O)NC(=O)C(CO)NC(=O)C(CO)NC1=O (stereo not drawn) (ξβ3hOrn-[Dap]SS[ΔAla(Z-3-ureido)][X2]; lactam 1-C; configuration not given here)
inactive: Potency [1] | activity, negative = inhibition ([6]; parasite line A) 5.91% | activity, negative = inhibition ([6]; parasite line B) 6.39% | Potency (7G8) | Potency (ATS189) | Potency (CP185) | Potency (CP201) | Potency (CP238) | Potency (CP252) | Potency (CP265) | Potency (CP286) | Potency (CP305) | Potency (CP325) | Potency (FAB9) | Potency (PC15) | Potency (PC49)

CC1CCC2[C@](C)(CO)C(O)CC[C@]2(C)C12CCC(CO)(CCO)O2 (stereo not given in full)
inactive: Potency [3] | Potency [1] | Potency [2]

COc1ccc(-c2nc3ccc(C4=C(C)CC(=O)NN4)cc3[nH]2)cc1
active: Potency (7G8) 8.91 µM
inactive: activity, negative = inhibition ([6]; parasite line B) -13% | Potency (ATS189) | Potency (CP185) | Potency (CP201) | Potency (CP238) | Potency (CP252) | Potency (CP265) | Potency (CP286) | Potency (CP305) | Potency (CP325) | Potency (FAB9) | Potency (PC15) | Potency (PC49)

COc1ccc(/C=C/C(=O)c2cccs2)cc1OC
active: Potency [3] 2.51 µM
inactive: Potency [7] | Potency [1] | Potency [2]

COc1cccc2c1C(=O)CC(c1ccccc1)O2 (stereo not given)
inactive: Potency [3] | Potency [1] | Potency [2]

CC1(C)C(/C=C/C=C/C=C/C=C2\N(CCCCS(=O)(=O)O)c3ccc4ccccc4c3C2(C)C)=[N+](CCCCS(=O)(=O)[O-])c2ccc3ccccc3c21
inactive: activity, negative = inhibition ([6]; parasite line A) 2.34% | activity, negative = inhibition ([6]; parasite line B) 4.13% | Potency (7G8) | Potency (ATS189) | Potency (CP185) | Potency (CP201) | Potency (CP238) | Potency (CP252) | Potency (CP265) | Potency (CP286) | Potency (CP305) | Potency (CP325) | Potency (FAB9) | Potency (PC15) | Potency (PC49)
active: Potency [1] 31.6 µM

O=C(/C=C/c1ccccc1)c1cccs1
inactive: Potency [3] | Potency [1] | Potency [2]

COc1cc2c(C=O)c3c4c(cc(OC)c(OC)c4c2cc1OC)CCN3C
inactive: Potency [7]
active: Potency [3] 2 µM | Potency [1] 22.4 µM | Potency [2] 21.1 µM

Nc1nc2c(c(=O)[nH]1)N=C(CNc1ccc(C(=O)NC(CCC(=O)O)C(=O)O)cc1)CN2 (stereo not given)
inactive: Potency [3] | Potency [1] | Potency [2]

Cc1csc(-c2nc3ccccc3n2C)n1
active: Potency [3] 31.6 µM
inactive: Potency [7] | Potency [1] | Potency [2]

C[C@H]1O[C@@H](O[C@H]2[C@@H](O)C[C@H](O[C@H]3[C@@H](O)C[C@H](O[C@H]4CC[C@]5(C)C6CC[C@]7(C)[C@@H](C8=CC(=O)OC8)CC[C@]7(O)C6CC[C@@H]5C4)O[C@@H]3C)O[C@@H]2C)C[C@H](O)[C@@H]1O (stereo not given in full)
inactive: Potency [3] | Potency [1] | Potency [2]

CCC(Oc1ccccc1)C(=O)NC1C(=O)N2C1SC(C)(C)C2C(=O)O (stereo not given)
inactive: Potency [1] | activity, negative = inhibition ([6]; parasite line A) -3.05% | activity, negative = inhibition ([6]; parasite line B) 10.5% | Potency (7G8) | Potency (ATS189) | Potency (CP185) | Potency (CP201) | Potency (CP238) | Potency (CP252) | Potency (CP265) | Potency (CP286) | Potency (CP305) | Potency (CP325) | Potency (FAB9) | Potency (PC15) | Potency (PC49)

CC(C)C(NC(=O)C(CC(=O)O)NC(=O)C(CCCCN)NC(=O)C(N)CCCN=C(N)N)C(=O)NC(Cc1ccc(O)cc1)C(=O)O (stereo not given) (H-RKDVY-OH; configuration not given here)
inactive: Potency [1] | activity, negative = inhibition ([6]; parasite line A) 0.811% | activity, negative = inhibition ([6]; parasite line B) 3.22% | Potency (7G8) | Potency (ATS189) | Potency (CP185) | Potency (CP201) | Potency (CP238) | Potency (CP252) | Potency (CP265) | Potency (CP286) | Potency (CP305) | Potency (CP325) | Potency (FAB9) | Potency (PC15) | Potency (PC49)
